Source: PubChem BioAssay AID2315 (National Center for Advancing Translational Sciences (NCATS), 2010)
The campaign covered roughly 290,000 compounds. About 27,000 (9.3%) were called active. Cut-off read from the data, not from the text of the source: active = inhibition mostly above about 28% (no sharp cut-off); inactive = mostly below about 43%. For the sample, actives were picked, then their nearest neighbours and some compounds at random.

Experiment: A qHTS for Small Molecule Inhibitors of Shiga Toxin; note: 0% is about no effect
Conditions: Vero cells, Shiga toxin protein synthesis inhibition reporter; at 38.7 µM, active compounds read high

Row | SMILES | inhibition
1 | CCOc1cc(/C=C(\C#N)c2nc(-c3cccs3)c(NC(C)=O)s2)ccc1O | -0.261% (inactive)
2 | O=C(Cc1c(O)c2ccccc2[nH]c1=O)NCc1ccccc1 | -13.9% (inactive)
3 | Cn1c(=O)c2c(nc(N3CCCCCC3)n2CC(=O)c2ccc(Br)cc2)n(C)c1=O | 2.71% (inactive)
4 | Cc1cccnc1CC(C)NC(=O)c1cc(COc2cncc(Cl)c2)on1 (stereo unspecified) | 47.9% (active)
5 | O=C(Nc1ccccc1)c1ccc(NC(=O)c2cccs2)cc1 | -21.1% (inactive)
6 | CC(C)(C)NS(=O)(=O)c1ccc(NC(=O)NC2CCCCC2)cc1 | 56.6% (inactive)
7 | COc1ccc(Cc2nc3ccc(C(=O)N4CCC(N(C)C)C4)cc3o2)cc1 (stereo unspecified) | 5% (inactive)
8 | CCn1c(SCC(=O)N(C)C2CCS(=O)(=O)C2)nnc1-c1cccs1 (stereo unspecified) | -0.571% (inactive)
9 | CC(C)(C)OC(=O)NC(Cc1ccccc1)C(=O)NC(CSC1CCCCO1)C(=O)NN (stereo unspecified) | -14.3% (inactive)
10 | O=C(Nc1ccccc1Cl)Nc1cccc2cccnc12 | 40.9% (active)
11 | CC1CCCCC1NC(=O)CSc1nnc(-c2ccncc2)n1CCCN(C)C (stereo unspecified) | -1.04% (inactive)
12 | Cc1ccc(Cn2c(C)c3cnn(CC(=O)NCc4ccccn4)c(=O)c3c2C)cc1 | -6.49% (inactive)
13 | O=C(N/N=C/c1ccco1)c1csc2c1CCCC2 | 122% (active)
14 | Cc1ccc(NC(=O)Nc2ccccc2)c(Br)c1 | 105% (active)
15 | O=C(NNC(=S)NC1CC2CCC1C2)c1ccc(Cl)cc1 (stereo unspecified) | 12.4% (inactive)
16 | COc1ccc(C2=NN(c3ccccc3)C(c3cccs3)C2)cc1 (stereo unspecified) | 3.11% (inactive)
17 | Cc1cccc(/C(N)=N/OC(=O)c2ccccc2Cl)c1 | 74.6% (active)
18 | CN(CCc1ccccn1)C(=O)c1ccc(OC2CCN(CCc3ccccc3)CC2)cc1 | 24.5% (inactive)
19 | CSc1ccccc1NC(=O)c1cc(Cl)sc1Cl | 25.1% (inactive)
20 | Cc1ccc(C(=O)N/C(=C/c2cccnc2)C(=O)O)cc1 | 14.9% (inactive)
21 | CCOc1ccc(C(=O)Nc2cccc(SC)c2)cc1 | 47.7% (active)

Row | SMILES | inhibition
22 | COc1ccc(/C(C)=N/N2CCOCC2)c(O)c1 | 47.1% (active)
23 | Cc1cccc(NC(=O)C2CCCN(C(=O)NCc3ccccc3)C2)c1C (stereo unspecified) | 14.7% (inactive)
24 | CCN1CCN(C(=O)CSc2ccc(C)cc2)CC1 | 52.4% (inactive)
25 | CC(=O)Cn1ncc(N2CCOCC2)c(Br)c1=O | -5.02% (inactive)
26 | O=C(CCc1c[nH]c2ccccc12)NCCOc1ccccc1 | 44.8% (inactive)
27 | CCN(CC)S(=O)(=O)c1ccc(NC(=O)CN(c2cccc(F)c2)S(C)(=O)=O)cc1 | -12.2% (inactive)
28 | CCCN1CCn2c3c(c4cc(Br)ccc42)CCCC31 (stereo unspecified) | 31.7% (active)
29 | CCc1ccc(NC(=O)N[C@H](C(=O)O)C(C)CC)cc1 (stereo partly specified) | -3.77% (inactive)
30 | CCCc1ccc(OCCNC(=O)c2ccccc2Br)cc1 | 34.3% (inactive)
31 | CC(=O)N1CCC(C(=O)OCc2ccc(Cl)cc2)(c2ccccc2)CC1 | -6.33% (inactive)
32 | NS(=O)(=O)c1ccc(CCNC(=O)c2nc(CS(=O)(=O)c3ccc(Cl)cc3)no2)cc1 | -2.78% (inactive)
33 | CCOc1ccc(S(=O)(=O)N2CCC(C(=O)NCc3ccccn3)CC2)cc1Cl | 3.21% (inactive)
34 | COC(C(=O)Nc1ccc(C(C)=O)cc1)c1ccccc1 (stereo unspecified) | 10.3% (inactive)
35 | Cc1c(C(=O)N2CCOCC2)[nH]c2ccc(OCc3ccccc3)cc12 | 5.47% (inactive)
36 | Cc1cccc(NC(=O)c2cccc(C(F)(F)F)c2)c1 | 77.8% (active)
37 | Cc1nc2ccccc2cc1C(=O)N/N=C/c1ccc([N+](=O)[O-])cc1 | -4.74% (inactive)
38 | CCCCCc1c(C)nc(N2CCN(Cc3ccc4c(c3)OCO4)CC2)[nH]c1=O | 7.82% (inactive)
39 | COc1cccc(CNS(=O)(=O)c2cc3c(cc2C)n(C)c(=O)c(=O)n3C)c1 | -2.17% (inactive)
40 | Cc1cc2c(cc1C)NC(c1ccccn1)C1=C(CC(C)(C)CC1=O)N2 (stereo unspecified) | 51.7% (active)
41 | Cc1cccc2c1N(CCOc1ccccc1)C(=O)C2=O | -13.4% (inactive)
42 | O=C(CCl)N(Cc1cccc([N+](=O)[O-])c1)c1cccc(Cl)c1 | -27.9% (inactive)

Row | SMILES | inhibition
43 | O=C(CN1CCN(c2ccccn2)CC1)Nc1ccc(Br)cc1 | -9.75% (inactive)
44 | c1ccc(Nc2nc(N3CCOCC3)c3ccccc3n2)cc1 | -9.05% (inactive)
45 | CN(Cc1cccnc1)C(=O)c1cc(COc2ccc3ncccc3c2)on1 | 21.5% (inactive)
46 | CC(C)C[C@H](NC(=O)C1CC(=O)N(c2ccc3c(c2)OCCO3)C1)C(=O)NC1CCCC1 (stereo partly specified) | -4.71% (inactive)
47 | COc1ccc(-c2oc3ncnc(NCCCO)c3c2-c2ccc(OC)cc2)cc1 | -19.7% (inactive)
48 | COC(=O)CN1C(=O)C(C)(C)Oc2ccc(C(=O)Nc3cccc(OC)c3)cc21 | -0.621% (inactive)
49 | FC(F)(F)c1cccc(NC(=S)Nc2cccc(Cl)c2)c1 | 1.44% (inactive)
50 | Cc1cc(N/N=C/c2ccccc2F)c2ccccc2n1 | 26.9% (inactive)
51 | COc1cccc(N(CC(=O)Nc2cccc(N(C)S(C)(=O)=O)c2)S(C)(=O)=O)c1 | -9.96% (inactive)
52 | O=C(Cc1ccccc1F)NC1CCSc2ccccc21 (stereo unspecified) | 8.44% (inactive)
53 | O=C(NCc1nnc(SCC(=O)N2CCCCCC2)o1)c1ccc(F)cc1 | -3.11% (inactive)
54 | Cc1c(CC(=O)N2CCN(C(=O)C3COc4ccccc4O3)CC2)c(=O)oc2c(O)c(O)ccc12 (stereo unspecified) | 6.52% (inactive)
55 | NS(=O)(=O)c1ccc(-c2ccc(/C=C3\SC(=O)NC3=O)o2)cc1 | -1.11% (inactive)
56 | CCOC(=O)c1[nH]c2c(c1C)C(=O)CC(c1ccc(N(C)C)cc1)C2 (stereo unspecified) | 2.86% (active)
57 | N#Cc1ccc(Cn2cc(C(=O)c3ccco3)c3ccccc32)cc1 | 92.3% (active)
58 | O=C(COc1ccc(Cl)cc1Cl)NCCCNC(=O)c1cnccn1 | -3.62% (inactive)
59 | CCOC(=O)CSc1nnc(NC(=O)C2CC(=O)N(c3ccc(F)cc3)C2)s1 (stereo unspecified) | -11.5% (inactive)
60 | O=C(c1ccco1)N1CCN(C(=S)Nc2cc(F)cc(F)c2)CC1 | 35.8% (inactive)
61 | COc1ccc(Br)cc1C1C2C=CCC(C)C2C(=O)N1Cc1ccccc1 (stereo unspecified) | 2.19% (inactive)
